Activity calls are given as the source filed them. The calls were made as follows: active = hit-call score of the fitted dose curve at least 0.9, where 1 is the maximum; inactive = score below 0.9.
Assay: ATG_BRE_CIS: Attagene CIS-FACTORIAL HepG2 Assay for human Bone Morphogenetic Protein (BMP) Response Element (BRE) (AID 2282933)
Conditions: HepG2 BMP response element reporter, Attagene transcription factor profiling; actives raise or lower the signal
Experimental: ATG_CIS is a cell-based, multiplexed-readout assay that uses HepG2, a human liver cell line, with measurements taken at 24 hours after chemical dosing in a 24-well plate.ATG_BRE_CIS is one of 52 assay component(s) measured or calculated from the ATG_CIS assay. It is designed to make measurements of mRNA induction, a form of inducible reporter, as detected with fluorescence intensity signals by Reverse transcription polymerase chain reaction (RT-PCR) and Capillary electrophoresis technology.Data from the assay component ATG_BRE_CIS was analyzed into 1 assay endpoint. This assay endpoint, ATG_BRE_CIS, was analyzed with bidirectional fitting relative to DMSO as the negative control and baseline of activity. Using a type of inducible reporter, measures of mRNA for gain or loss-of-signal activity can be used to understand the reporter gene at the transcription factor-level as they relate to the gene SMAD1. Furthermore, this assay endpoint can be referred to as a primary readout, because this assay has produced multiple assay endpoints where this one serves a reporter gene function. To generalize the intended target to other relatable targets, this assay endpoint is annotated to the dna binding intended target family, where the subfamily is Smad protein.
Human liver HepG2 cells are transiently transfected with multiple reporter transcription units (MRTUs) in 6-well plates using FuGene 6 reagent (Roche; 3 ml FuGene/1 mg DNA). The MRTU constructs are regulated by a cis-regulating element (promoter). […] A major difference between the CIS and TRANS system is that in CIS activities of endogenous TFs are measured, whereas the TRANS assay evaluates changes in activities of exogenous, chimeric NR-Gal4 proteins. […] At the end of 24 hour incubation, total RNA was isolated using TriZol reagent (Invitrogen). The isolated RNA is then reverse-transcribed using oligo(dT) primer and Mo-MLV reverse transcriptase (Invitrogen) with DNAse I (Ambion) treatment for 30 min. The one-tenth of the produced cDNA was amplified by PCR using Taq DNA polymerase (Invitrogen) and two reporter sequence-specific primers. The PCR products were fluorescently labeled by primer extension with 6-arboxyfluorescein (6-FAM) 5'-labeled reporter sequence-specific primer (2 min at 95 C, 20 s at 68 C and 10 min at 72 C) and these products were digested with 5U of HpaI (New England Biolabs) for 2h at 37 C. The fragments were purified using Qiaquick PCR columns (Qiagen), analyzed on an ABI 3130xL genetic analyzer (Applied Biosystems) with peak positions identified by using a set of X-rhodamine (ROX)-labeled MapMarker1000 molecular weight standards (BioVentures). The raw capillary electrophoresis data was processed using Attagraph software (Attagene).

| SMILES | outcome | AC50 |
| --- | --- | --- |
| C=CC(O)CCCCC (stereo not given) | inactive | – |
| CCCCCCCCCC(=O)OCC | inactive | – |
| CCCCCC(=O)O[C@]1(C(C)=O)CC[C@H]2[C@@H]3CCC4=CC(=O)CC[C@]4(C)[C@H]3CC[C@@]21C | – | 7.66 µM (active) |
| O=c1cc(-c2ccc(O)cc2)oc2cc(O)cc(O)c12 | inactive | – |
| CC(=N[Si](C)(C)C)O[Si](C)(C)C | inactive | – |
| C=C1CC/C=C(\C)CC[C@@H]2[C@@H]1CC2(C)C | inactive | – |
| CC(C)C(=O)OCC=Cc1ccccc1 | inactive | – |
| C=COCC1CCC(COC=C)CC1 (stereo not given) | inactive | – |
| CCCCOCC(C)OCC(C)O (stereo not given) | inactive | – |
| CC(=O)OC/C=C(C)/C=C/C=C(C)/C=C/C1=C(C)CCCC1(C)C | inactive | – |
| CCCCN(CCO)CCO | inactive | – |
| Cc1cc(O)c(C)c(C)c1O | – | 52.8 µM (active) |
| [Cu+] | inactive | – |
| CCC(=O)OC(C)(C)C1CC=C(C)CC1 (stereo not given) | inactive | – |
| CCCC[N+](C)(CCCC)CCCC | inactive | – |
| c1ccc2scnc2c1 | inactive | – |
| CCC(=O)OCC=Cc1ccccc1 | inactive | – |
| COc1ccc(N)c(C)c1 | – | 151 µM (active) |
| CC(CO)c1ccccc1 (stereo not given) | inactive | – |
| CC=CC(=O)C1=C(C)C=CCC1(C)C | inactive | – |

| SMILES | outcome | AC50 |
| --- | --- | --- |
| NC(=O)c1cnccn1 | inactive | – |
| S=c1[nH][nH]c(=S)s1 | inactive | – |
| NC(=O)NC(N)=O | inactive | – |
| CCC(C)(C)C1CCC(=O)CC1 | inactive | – |
| O=S(=O)(O)CCCN1CCOCC1 | inactive | – |
| CC/C=C\CCCCO | inactive | – |
| CCCCCC1C(=O)CCC1CC(=O)OC (stereo not given) | inactive | – |
| CC(=O)C1=C(C)[C@@H]2C[C@@]3(C1)[C@H](C)CC[C@H]3C2(C)C | inactive | – |
| C=C(C)C(=O)OCCOCCOC(=O)C(=C)C | inactive | – |
| Cc1cccc(O)c1 | inactive | – |
| CC(C)(O)CCc1ccccc1 | inactive | – |
| CN1CCc2cccc3c2[C@H]1Cc1ccc(O)c(O)c1-3 | inactive | – |
| Cc1cc(N)n(-c2ccccc2)n1 | inactive | – |
| OCC=Cc1ccccc1 | inactive | – |
| CCC(C)(CCCC(C)C)OC(C)=O (stereo not given) | inactive | – |
| O=[N+]([O-])c1cc(N(CCO)CCO)ccc1NCCO | inactive | – |
| CCOc1ccc(NC(C)=O)cc1 | inactive | – |
| CCCCCCCCCOS(=O)(=O)O | inactive | – |
| CC(O)CNCC(C)O (stereo not given) | inactive | – |
| CC(=O)Nc1cc(S(=O)(=O)O)cc2cc(S(=O)(=O)O)c(N=Nc3ccccc3)c(O)c12 | inactive | – |

From PubChem BioAssay (EPA / NIEHS)
